In the library only some 11% were active in any assay of this set; here they are far more common.
IMPase Li cell: qHTS Assay for Identifying the Cell-Membrane Permeable IMPase Inhibitors: Potentiation with Lithium; CHO-M1 cells, IP1 TR-FRET (IP-One), carbachol + lithium; Potency, µM (titrated, usually from 59.4 µM), for the others: at the highest dose activity, negative = IMPase inhibition, hits mostly inhibitors; 210,000 compounds, 0.35% hits;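 also: IP1 builds up when IMPase is blocked and the TR-FRET signal falls; potency is read from the fitted curve at half-maximal effect; plate controls were basal vehicle for no effect and high inhibitor control for full effect; nearly all actives have a fitted effect of over 50% in size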
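CHO cells stably expressing M1 receptor (2000/well) were cultured 16–30 h, then exposed to compounds with a small lithium addition for 30 min at 37C. IP1 was measured by TR-FRET competition; AC50 from Hill fits.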
PNC inhibitor: High Content Assay for Compounds that inhibit the Assembly of the Perinucleolar Compartment. PC3M PTB-GFP, PNC prevalence imaging, 16 h; stronger effect = lower value. activity change (PNC), negative = inhibition, % at 10 µM. 140,000 compounds, 3.1% hits. AID 2417, 2010;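 active = readout at or below -70, meaning at least 70% loss of cells showing the perinucleolar compartment, a nuclear body marking cancer cells; inconclusive = readout between -30 and a set limit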;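 also: plate controls were DMSO wells for no effect and camptothecin positive control wells for full effect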
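PC3M cells stably expressing PTB-GFP, 750–1000 cells/well, treated 16 h at 37 °C with compound (23 nl of library stock), in duplicate. After paraformaldehyde fixation and Hoechst stain, imaged at 20x; PNC prevalence scored by image analysis.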
ALOX12 inhib: qHTS Assay for Inhibitors of 12-hLO (12-human lipoxygenase) | Polyunsaturated fatty acid lipoxygenase ALOX12 (Homo sapiens), P18054 | purified 12-hLO, xylenol orange hydroperoxide absorbance | Potency, µM (doses to about 57.1 µM), inactives show top-dose activity change, negative = inhibition, actives largely listed as inhibitors | 150,000 compounds, 0.12% hits; also: potency is read from the fitted curve at half-maximal effect; nearly all actives have a fitted effect of over 55% in size
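150 nM 12hLO, 25 mM Hepes pH 7.0 + 0.01% Triton X-100; cpd preinc 15 min RT; 40 uM arachidonic acid, 30 min RT; Fe-XO 30 min; A573/A405 ratio as read-out.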
IMPase cell inh: qHTS Assay for Identifying the Cell-Membrane Permeable IMPase Inhibitors. Inositol monophosphatase 1 (Rattus norvegicus), P97697. CHO-M1 cells, IP1 accumulation, HTRF TR-FRET ratio. AID 901, 2007. 120,000 tested, under 10 active. inhibition (IP1 accumulation), % at 46.1 µM; active = well fitted curve in the direction sought with a large enough effect in the signal ratio, not every such curve was filed as active; inconclusive = small, poorly fitted or top-dose-only effect, or a change in a side signal; inactive = no such curve, though single readings can be large or run the other way; the % refers to the signal ratio;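 also: cells stimulated with carbachol in lithium chloride buffer; plate controls were DMSO basal wells for no effect and reference inhibitor wells for full effect; higher means more IMPase inhibition seen as more IP1 and lower FRET ratio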
Target sequence (P97697 whole entry, looked up): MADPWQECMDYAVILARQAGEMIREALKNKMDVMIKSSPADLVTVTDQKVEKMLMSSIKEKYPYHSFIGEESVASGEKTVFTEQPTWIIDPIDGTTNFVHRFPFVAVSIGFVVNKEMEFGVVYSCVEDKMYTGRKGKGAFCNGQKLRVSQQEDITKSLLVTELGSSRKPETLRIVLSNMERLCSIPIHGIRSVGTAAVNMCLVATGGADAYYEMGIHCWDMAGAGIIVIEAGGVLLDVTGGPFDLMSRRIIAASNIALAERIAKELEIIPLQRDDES
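The IP-One HTRF competitive assay in carbachol-stimulated CHO-M1 cells quantifies cellular IP1. Compounds spanned up to 46 uM final, and activity is expressed as AC50 from concentration-response fits of the ratio and donor data.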
HPGD inh: qHTS Assay for Inhibitors of HPGD (15-Hydroxyprostaglandin Dehydrogenase); 15-hydroxyprostaglandin dehydrogenase [NAD(+)] (Homo sapiens), P15428; purified HPGD, NADH fluorescence kinetic, PGE2 substrate; Potency, µM, inactives show at the highest dose activity change, negative = inhibition, usual class: inhibitors; 150,000 compounds, 4.3% hits; AID 894, 2007; active = well fitted inhibition curve with a large enough effect, not every such curve was filed as active; inconclusive = small, poorly fitted or top-dose-only effect, or another doubt; inactive = no such curve, though single readings can be large or run the other way; also: potency is read from the fitted curve at half-maximal effect
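20 nM HPGD preincubated 15 min at room temperature with compound in 50 mM Tris-HCl pH 8, 0.01% Tween 20. Started with 1 mM NAD+ and 30 uM prostaglandin E2; NADH fluorescence (360/450 nm) read 5 times over 30-s intervals, last minus first.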
ALDH1A1 inh: qHTS Assay for Inhibitors of Aldehyde Dehydrogenase 1 (ALDH1A1) | 220,000 compounds, 7.3% hits | Potency, µM (doses to about 75.3 µM), for inactives: top-dose activity, negative = inhibition, hits mostly inhibitors | Aldehyde dehydrogenase 1A1 (Homo sapiens), P00352 | Purified ALDH1A1, NADH fluorescence, propionaldehyde substrate; active = well fitted inhibition curve with a large enough effect, not every such curve was filed as active; inconclusive = small, poorly fitted or top-dose-only effect, or another doubt; inactive = no such curve, though single readings can be large or run the other way;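 also: potency is read from the fitted curve at half-maximal effect; plate controls were no enzyme wells and a reference inhibitor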
Target sequence (P00352 whole entry, looked up): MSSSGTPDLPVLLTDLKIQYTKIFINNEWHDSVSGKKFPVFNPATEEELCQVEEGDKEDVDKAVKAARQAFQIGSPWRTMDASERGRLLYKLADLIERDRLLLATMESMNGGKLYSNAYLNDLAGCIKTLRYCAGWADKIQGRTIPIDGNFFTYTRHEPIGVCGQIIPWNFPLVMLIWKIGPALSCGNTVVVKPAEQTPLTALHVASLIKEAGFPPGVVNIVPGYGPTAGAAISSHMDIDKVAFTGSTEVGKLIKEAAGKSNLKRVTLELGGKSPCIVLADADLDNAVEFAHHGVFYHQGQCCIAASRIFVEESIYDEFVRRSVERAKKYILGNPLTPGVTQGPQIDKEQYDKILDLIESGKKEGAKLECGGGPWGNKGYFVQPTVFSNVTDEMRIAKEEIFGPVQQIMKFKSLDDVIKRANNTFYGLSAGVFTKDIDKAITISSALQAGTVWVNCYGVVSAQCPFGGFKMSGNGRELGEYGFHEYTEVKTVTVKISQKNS
An asterisk follows results filed as active; ? = inconclusive; · = no result shown; [ ] = remark or other dose. Unless noted, calls follow the shape of the dose curve; as a rule, active = well fitted curve in the direction sought with a large enough effect; inconclusive = small, poorly fitted or top-dose-only effect, or another doubt; inactive = no such curve, though single readings can be large; an effect the other way counts as inactive or inconclusive. Unless noted, % is scaled to controls: 0 for no effect and ±100 for the full control effect.

SMILES	IMPase Li cell	PNC inhibitor	ALOX12 inhib	IMPase cell inh	HPGD inh	ALDH1A1 inh
CC(C)(O)C#Cc1ccc(C(=O)N2CCN(c3ccc([N+](=O)[O-])cc3)CC2)cc1	16%	·	·	·	·	20µM*
CCOC(=O)c1ccc[n+](C(C)C(=O)c2ccc(-c3ccccc3)cc2)c1 (stereo unspecified)	14%	19	5%	·	-9%	5.6µM*
CCCCC/C=C\C/C=C\CCCCCCCC(=O)NCCCC(=O)O	-1%	·	1%	·	-1%	10%
CCCN=C1NC(=O)C(CC(=O)NCCc2ccccc2)S1 (stereo unspecified)	0%	·	·	·	·	28µM*
CCOC(=O)N1CCC(=NNc2ncc(C(F)(F)F)cc2Cl)CC1	11%	·	·	·	·	?
COc1nc(-c2ccccc2)c2c(c1C#N)CC(C)(C)OC2	0%[38.3 µM]	37	-3%	4	-7%	?
O=C(C1CCCN(S(=O)(=O)c2ccc(F)cc2)C1)N1CCCC1 (stereo unspecified)	10%[38.3 µM]	-12	4%	14	2%	2%
Cc1ccccc1C(=O)NCC(=O)NNC(=S)NC(=O)c1ccccc1C	-14%	0	-7%	·	25µM*	-1%
Cc1ccc(NC(=S)NCc2ccc3[nH]c4c(c3c2)CCCC4)cc1	25%	15	?	·	-36%	18µM*
O=C(NC1CC1)C1=C[C@@H](c2ccc3c(c2)OCO3)C[C@@H](OCc2ccc(CO)cc2)O1	-12%	·	·	·	·	4%
COc1ccc(Nc2nc(N)nc(CSc3nnc(N)s3)n2)cc1	-10%[38.3 µM]	-96*	0%	0	-11%	10%
COc1ccccc1N1C(=O)CSC1=NC(=O)c1ccccc1	·	·	·	·	·	-2%
Clc1ccccc1C1=CC(c2ccco2)n2nnnc2N1 (stereo unspecified)	5%	·	·	·	·	13µM*
O=C(NCCCN1CCCCCC1)[C@@H](c1ccccc1)C1CCCCC1	8%	·	-4%	5	3%	4%
O=C(Nc1ccc(S(=O)(=O)N2CCC(C(=O)NC3CCCCC3)CC2)cc1)c1ccco1	22%[38.3 µM]	-25	-4%	-1	?	?
Fc1ccc(N2CCN(C(c3cccs3)c3nnnn3CCc3ccccc3)CC2)cc1 (stereo unspecified)	3%	33	-3%	?	-2%	1µM*
O=C(COc1cc(F)ccc1[N+](=O)[O-])Nc1ccc(N2CCOCC2)cc1	-9%	·	·	·	·	13µM*
c1ccc(-c2cccc(N3CCC4(CCNCC4)CC3)c2)cc1	21%	·	-3%	·	-9%	?
Cc1cc(C)c(S(=O)(=O)NCc2ccncc2)c(C)c1	43%[38.3 µM]	?	9%	9	-6%	6%
Cc1ccccc1S(=O)(=O)c1c(C)cc(C)n(CC(C)C)c1=O	-8%[38.3 µM]	-29	-3%	15	-4%	7.9µM*
Cc1ccc(S(=O)(=O)CCC(=O)OCc2ccc(Cl)c(Cl)c2)cc1	-1%	-112*	-8%	-9	-14%	?
Cc1cc(C(N)=O)c2cc(Br)ccc2n1	11%[38.3 µM]	-89*	5%	-8	-8%	1%
CC(C)CNC(=O)CSc1ccc(Cl)cc1	17%[38.3 µM]	16	-1%	-7	16µM*	5%
CCOc1ncccc1C(=O)NCCN1C(=O)S/C(=C/c2cccs2)C1=O	10%	-15	1%	·	-1%	-3%
CC1Cc2ccccc2N1C(=O)CSc1nc2ccccc2s1 (stereo unspecified)	9%	?	-4%	-11	-17%	-5%
SMILES	IMPase Li cell	PNC inhibitor	ALOX12 inhib	IMPase cell inh	HPGD inh	ALDH1A1 inh
N#Cc1c(-n2ncnc2-c2ccc(Br)cc2)sc2c1CCCCC2	·	·	·	-11	·	·
CCCc1cc(C(=O)OC)c(NC(=O)CCCC(=O)O)s1	?	·	·	·	·	8%
CC(=O)c1cccc(NC(=O)CCS(=O)(=O)c2cc(Br)cc3c2N(C(=O)C2CC2)CC3)c1	·	·	·	-6	·	·
Cn1cc(Br)c(-c2cccc(NC(=O)CCCC(=O)O)c2)n1	·	·	·	·	·	-5%
COc1cc(NS(=O)(=O)c2ccc(NC(=O)c3ccco3)cc2)nc(OC)n1	10%[38.3 µM]	-82*	6%	0	-5%	2%
Cc1ccc(C(C2=C(O)CC(C)(C)CC2=O)C2C(=O)CC(C)(C)CC2=O)o1 (stereo unspecified)	-2%[38.3 µM]	?	-15%	-6	3.5µM*	14µM*
CCOc1ccc(NS(=O)(=O)c2ccc3[nH]cc(C(=O)N(CC)CC)c(=O)c3c2)cc1	-2%[38.3 µM]	6	16µM*	-11	?	?
N#C/C(=C\c1cn(Cc2ccc(C#N)cc2)c2ccccc12)C(=O)NCc1cccs1	-4%	-116*	3%	·	-6%	-2%
Cn1cnnc1SCC(=O)N1N=C2/C(=C/c3ccco3)CCCC2C1c1ccco1 (stereo unspecified)	23%[38.3 µM]	?	-26%	-1	?	16µM*
C[C@@H]1c2ccccc2CN1CC1=NCCN1	9%	·	6%	4	-4%	-14%
O=C(/C=N/O)NCc1cccnc1	·	?	-1%	3	·	3%
COc1ccc2cc(C(=O)CCC(=O)O)ccc2c1	-2%	·	4%[11.4 µM]	·	?	?
COc1ccc(Br)cc1C1CC(=O)N2CN(C)CSC2=C1C#N (stereo unspecified)	0%[38.3 µM]	50	-14%	1	13µM*	7.1µM*
N#Cc1cccc(CS(=O)(=O)c2ccccc2)c1	2%	·	·	·	-8%	4%
CCOC(=O)Cc1nnc(NC(=O)C(CC)Sc2nncn2C)s1 (stereo unspecified)	22%[38.3 µM]	-85*	0%	7	-16%	-11%
COC(=O)N1CCC2(CC1)CN(C(=O)Nc1cccc(C#N)c1)C2	5%	·	10%	·	-25%	-11%
Cc1[nH]nc2c1C(c1ccccc1F)CC(=O)N2 (stereo unspecified)	1%[38.3 µM]	-106*	9%	2	-18%	22µM*
CC1CCCN(C(=O)CSc2nc3ncccc3[nH]2)C1 (stereo unspecified)	-1%	·	·	·	·	?
O=C(NNC(=S)Nc1ccc(Cl)cc1)c1ccccc1OC(F)F	2%	18	-3%	·	-14%	20µM*
